DT40 TDP1 no CPT = qHTS for Inhibitors of human tyrosyl-DNA phosphodiesterase 1 (TDP1): qHTS in cells in absence of CPT. DT40 Tdp1-/- hTDP1 cells, no CPT, ATP luminescence, 48 h. Potency, µM (titrated, usually from 46.2 µM), usual class: inhibitors. actives 15% (n = 420,000). AID 686978, 2013; also: nearly all actives have a fitted effect of over 55% in size
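Stably hTDP1-transfected Tdp1-null chicken DT40 cells were treated with library compounds minus camptothecin and grown for at least 48 hr at 37 °C, after which cellular ATP was quantified by luminescence.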
IL1B secr inh = blocks inflammasome-driven IL-1 beta release | THP-1 LPS/ATP IL-1B secretion, AlphaLISA, 16 h; stronger effect = lower value | AID 743279 | activity change, % at 57.5 µM | actives 4.7% (n = 360,000); in the data active = activity change below about -50%; inconclusive = mostly about -30% to -49%
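THP-1 cells pretreated 1 hr with compounds (up to 57.5 uM final), then stimulated with LPS (250 ng/mL final) plus ATP (1.25 mM final); secreted IL-1B measured by AlphaLISA after 16 hr, decreased signal indicating inhibition.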
HT1080 IDH1KD tx = toxicity to HT-1080 IDH1 knockdown cells (counter line) | actives 2% (n = 360,000) | HT-1080 IDH1 knockdown viability, ATP luminescence, 48 h | Potency, µM (top dose mostly 46.1 µM), actives largely listed as cytotoxic
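Viability of IDH1-knockdown HT-1080 fibrosarcoma cells was assessed by CellTiter-Glo after 48 h at 37 °C with titrated compound; concentration-effect curves were classified by fit quality and response size.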
HT1080NT lethal = kills 2HG-producing HT-1080-NT fibrosarcoma cells | AID 686970 | actives 1.6% (n = 360,000) | HT-1080-NT fibrosarcoma viability, CellTiter-Glo ATP luminescence, 48 h | Potency, µM (top dose mostly 46.1 µM), hits mostly cytotoxic;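 also: NT is the 2HG producing partner of a matched IDH1 knockdown line; nearly all actives have a fitted effect of over 55% in size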
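Fibrosarcoma NT cells, 750 per well in 5% FBS RPMI, were exposed to compound for 48 hours. Viability: CellTiter-Glo luminescence.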
DT40 TDP1 CPT = growth inhibition of DT40 Tdp1-/-;hTDP1 cells with camptothecin (screen for TDP1 inhibitors). chicken DT40 Tdp1-/-;hTDP1 cells + 20 nM CPT, ATP luminescence, 48 h. Potency, µM (doses to about 46.2 µM), actives largely listed as inhibitors. actives 12% (n = 420,000). AID 686979; also: nearly all actives have a fitted effect of over 55% in size
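Chicken DT40 Tdp1-/- cells complemented with human TDP1, 400 cells/well, exposed to compounds plus 20 nM camptothecin for at least 48 h at 37 C; viability read as ATP content by CellTiter-Glo luminescence.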
12-LOX inh = ALOX12 (human) lipoxygenase inhibition. Potency, µM (highest dose often 108 µM), actives largely listed as inhibitors. purified 12hLO, xylenol orange hydroperoxide absorbance. AID 1671190. actives 1.1% (n = 580,000). P18054
Target sequence (P18054 whole entry, looked up): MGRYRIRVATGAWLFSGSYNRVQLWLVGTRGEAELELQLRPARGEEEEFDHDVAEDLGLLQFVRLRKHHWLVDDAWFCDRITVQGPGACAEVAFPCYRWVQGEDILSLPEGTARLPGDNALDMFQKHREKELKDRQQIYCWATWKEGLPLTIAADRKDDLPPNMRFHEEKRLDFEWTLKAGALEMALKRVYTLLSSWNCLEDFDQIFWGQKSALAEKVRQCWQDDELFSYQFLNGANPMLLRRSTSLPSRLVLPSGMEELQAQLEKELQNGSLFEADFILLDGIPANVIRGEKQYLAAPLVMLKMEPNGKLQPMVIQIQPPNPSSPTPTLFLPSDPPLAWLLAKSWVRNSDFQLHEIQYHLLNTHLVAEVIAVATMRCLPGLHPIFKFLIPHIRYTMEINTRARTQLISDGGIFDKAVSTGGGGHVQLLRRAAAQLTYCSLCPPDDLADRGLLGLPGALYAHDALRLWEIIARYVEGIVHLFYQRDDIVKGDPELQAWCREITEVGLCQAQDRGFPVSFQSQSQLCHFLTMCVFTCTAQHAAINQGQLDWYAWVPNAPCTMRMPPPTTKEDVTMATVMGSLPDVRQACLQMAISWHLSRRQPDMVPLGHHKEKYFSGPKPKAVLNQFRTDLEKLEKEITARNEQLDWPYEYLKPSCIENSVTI
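Purified human 12hLO (150 nM final) in 25 mM Hepes, 0.01% Triton X-100, pH 7.0 was preincubated 15 min at room temperature with compound. Then 40 uM arachidonic acid was added, 30 min. Hydroperoxide was read by Fe-XO absorbance ratio 573/405 nm.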
A number is an active result; - = inactive; ? = inconclusive; . = no result given; [ ] = dose if it differs, or a comment. This is one part of a sample in which hits are shown more often than they occur. Unless noted, calls follow the shape of the dose curve; as a rule, active = well fitted curve in the direction sought with a large enough effect; inconclusive = small, poorly fitted or top-dose-only effect, or another doubt; inactive = no such curve, though single readings can be large; an effect the other way counts as inactive or inconclusive.

SMILES	DT40 TDP1 no CPT	IL1B secr inh	HT1080 IDH1KD tx	HT1080NT lethal	DT40 TDP1 CPT	12-LOX inh
O=C(C[n+]1ccn(-c2ccccc2)c1)c1ccc([N+](=O)[O-])cc1	16µM	-	-	-	15µM	-
COc1ccc(C(=O)Nc2cccc3cccnc23)cc1OC	?	-	-	-[9.24 µM]	?	-
COc1cccc(NC(=S)N/N=C2\CC(C)(C)Oc3ccc(O)cc32)c1	?	-	-	-	?	32µM
Cc1ccc(S(=O)(=O)c2nnn3c2nc(Nc2ccc(C(C)C)cc2)c2sccc23)cc1C	4.61µM	.	.	.	4.11µM	-
Cc1cc(S(=O)(=O)Nc2ccccn2)ccc1Cl	.	.	.	.	.	-
O=C(c1cc(-c2cccc(Cl)c2)nc2ccccc12)N1CCN(c2ccccn2)CC1	?	-	-	-	?	-
COc1ccccc1C(=O)Nc1ccnn1C1CCN(c2nccc(N)n2)CC1	.	.	.	.	.	-
CCCC(=O)Nc1nc(C)c(-c2csc(Nc3ccccc3C)n2)s1	-	-	-	-	-	-
Cc1ccc(C)c(CSC2=NCCN2C(=O)Cc2ccc([N+](=O)[O-])cc2)c1	18µM	?	-	?	?	-
CCOc1ccc(Cn2c(CNS(=O)(=O)c3c(C)cc(C)cc3C)nc3cccnc32)cc1	18.4µM	.	.	.	?	-
O=C(CSc1oc(-c2ccc(F)cc2)nc1S(=O)(=O)c1ccccc1)c1ccc(Cl)cc1	9.2µM	.	.	.	10.3µM	?
O=C(O)Cn1cc(C(C(=O)O)N2CCN(C(c3ccccc3)c3ccccc3)CC2)c2ccccc21 (configuration not stated)	.	.	.	.	.	-
CCN(CC)c1ccc(S(=O)(=O)N(CC)CC)cc1[N+](=O)[O-]	.	.	.	.	.	-
COc1ccc(Cn2c(C3CC3)nc3ccc(NC(C)=O)cc3c2=O)cc1	-	-	-	-	-	-
Cn1c(-c2sc(=S)n(-c3ccccc3)c2N)nc2ccccc21	-	-	-	-	-	-
COc1ccc(N2CCN(C(=O)CNC(=O)c3nn(-c4ccc(OC)cc4)c(=O)c4ccccc34)CC2)cc1	18.4µM	?	-	-	?	-
Cc1cc(F)ccc1C(O)c1ncc(-c2ccc(Oc3ccccc3)cc2)[nH]1 (configuration not stated)	?	-	?	?	21µM	?
CCN(CC)C(=O)CSc1ncnc2c1cnn2Cc1ccccc1	12µM	-	-	-	-	-
COC(=O)C1=C(C)N(Cc2ccccc2)C(=NCC2CC2)N[C@H]1c1ccccc1	23µM	-	-	-	21µM	?
O=C(Nc1cccc(Cl)c1)C1CCN(c2nc3ccccc3nc2C(F)(F)F)CC1	21µM	.	.	.	?	-
COCC(=O)N1CCC2(CC1)CN(c1cccc(-c3ccccc3)c1)C2	?	.	.	.	?	-
COc1cccc(-c2cc3c(=O)n(CCNC(=O)Cc4ccsc4)ccn3n2)c1	.	.	.	.	.	-
COc1cccc(NC(=O)N2CCC(OC3CCN(S(C)(=O)=O)CC3)CC2)c1	.	.	.	.	.	-
CCCCCCSc1cc(C)nc2ncnn12	12µM	-	-	-	16µM	-
CCOc1ccc(NC(=O)c2nc(S(=O)(=O)Cc3ccccc3)ncc2Cl)cc1	0.398µM	.	.	.	0.316µM	.
SMILES	DT40 TDP1 no CPT	IL1B secr inh	HT1080 IDH1KD tx	HT1080NT lethal	DT40 TDP1 CPT	12-LOX inh
CCc1cccc(NC(=O)C2CCCN(S(=O)(=O)c3cnc[nH]3)C2)c1 (configuration not stated)	-	-	-	-	-	-
Cc1ccc(Cc2nc3ccccc3n2C(CCc2ccccc2)c2nc3ccccc3[nH]2)cc1 (configuration not stated)	18.4µM	-69.1	-	-	?	-
O=C(NC1CC1)c1cccc(NC(=O)c2cc(C3CC3)nc3ccccc23)c1	.	.	.	.	.	-
CC(=O)N(CCS(=O)(=O)c1ccc(Cl)cc1)Cc1cccs1	-	-	-	-	-	-
CCCCCCCC1CC(CSC(=N)N)OC1=O (configuration not stated)	21µM	-99	-	-	15µM	-
CCOc1cc(/C=N/NC(=O)C(=O)N/N=C/c2ccc(O)c(OCC)c2)ccc1O	-	-	-	-	-	-
O=C(Nc1ccccc1-c1ccccc1)C1CCCC1	6.5µM	-	?	?	6.5µM	-
CCOc1ccccc1CNC(=O)c1ncoc1-c1cccc(OC)c1	.	.	.	.	.	-
Cc1ccc2c(COC(=O)c3cccc(S(=O)(=O)N(C)C)c3)cc(=O)oc2c1	.	.	.	.	.	-
CN(C)CCCN(C(=O)c1ccc(S(=O)(=O)N2CCOCC2)cc1)c1nc2cc3c(cc2s1)OCO3	-	-	-	-	-	-
CS(=O)(=O)N1CCCCC1c1cc(C(=O)Nc2cccc(C#N)c2)no1 (configuration not stated)	-	-	-	-	-	-
O=C(CCC1CCCC1)N1CC2CC(C1)[C@H]1CCCC(=O)N1C2 (some centres not stated)	.	.	.	.	.	-
CCOc1ccc2nc(N3CCC(C(=O)N4CCN(C(=O)c5ccco5)CC4)CC3)sc2c1	23.1µM	-	-	-	?	.
COc1ccc(CCNC(=O)c2ccc3c(c2)N(Cc2ccc(F)cc2)CCS3)cc1OC	15µM	-	-	-	?	-
CN1c2cccnc2CN(Cc2cccc(Cl)c2)CC[C@H]1CO	.	.	.	.	.	-
Cc1cccc(N(C)c2ncnc3onc(-c4ccc(F)cc4)c23)c1C	16.4µM	-	?	?	?	-
O=C(CSc1ccc2ccccc2n1)N1CCC(c2noc3ccc(F)cc23)CC1	11.6µM	?	-	-	16.4µM	-
N#Cc1nc(N2CCOCC2)nc(N2CCOCC2)n1	26µM	-	-	-	18µM	?
CCN(CC)c1ccc(-c2nc(-c3ccncc3)no2)cc1[N+](=O)[O-]	15µM	.	.	.	13µM	-
CN(C)c1ncnc2sc(-c3ccccc3)cc12	-	-55	-	-	?	-
CCOC(=O)c1ccc(N2C(=O)c3[nH]nc(-c4ccccc4)c3C2c2cccs2)cc1 (configuration not stated)	21µM	.	.	.	23µM	-
Cc1nc2cc(-c3ccccc3)nn2c(C)c1CCC(=O)NCc1ccco1	-	-	-	-	-	-
COc1ccccc1CN1C[C@@H]2C[C@@H](c3ccc4nsnc4c3)N3CCC[C@@]23C1=O	23.1µM	-	-	-	?	-
COc1ccc(C(=O)OC(COc2ccccc2)Cn2ccnc2)cc1 (configuration not stated)	?	-90	-	-	-	?
Cc1cccc(NC(=O)c2ccccc2NC(=O)c2nc(-c3ccccc3)oc2C)c1	.	.	.	.	.	35.5µM

Compound activity (PubChem)
